Entries with a potency or affinity are not part of this list.

For the first experiment, the system named is Staphylococcus aureus. The following applies: Concentration 32 ug.mL-1;; ASSAY_TEST Inhibition of Bacterial Growth; detection method Absorption (OD600); MEDIA CAMHB; plate type 384well; NBS; CORNING #3640; time 18 hr.
For the compound `Cn1c(=O)c2ccc(C(=O)NC3CCCCC3)cc2n2c(=O)n(CC#N)nc12`, the Inhibition (as a rule, the change of the read-out against control, counted positive when it falls) worked out at 10.61%.

Take `CC(C)CCn1c(=O)c2sccc2n2c(=O)n(Cc3c(F)cccc3Cl)nc12`: the Inhibition came to 13.63%.

In the case of `Cc1ccc(-c2cc3c4nnc(SCC(=O)Nc5ccccc5Br)n4ccn3n2)cc1`, the Inhibition is 1.85%.

On to `COc1ccccc1NC(=O)Cn1c(=O)c2nnc(C(C)C)n2c2ccccc21`, for which the Inhibition was 22.81%.

For the compound `Cc1cccc(CN(c2ccccc2)S(=O)(=O)c2cccn3c(C)nnc23)c1`, the Inhibition worked out at 5.16%.

On to `CCOC(=O)c1ccccc1NC(=O)CSc1nnc2ccc(C(=O)Nc3cccc(F)c3)cn12`, for which the Inhibition came to 9.51%.

Turning to `O=C(Cn1nc2c3cc(F)ccc3ncn2c1=O)Nc1ccc2c(c1)OCO2`, the Inhibition amounted to 5.65%.

Consider `O=C(CCc1nnc2c(N3CCCCC3)nc3ccccc3n12)NCc1ccc(Cl)cc1`, for which the Inhibition stood at 12.63%.

On to `COc1ccc(CNC(=O)Cn2nc3c(SCc4ccc(Cl)cc4)nccn3c2=O)cc1`, for which the Inhibition was -6.61%.

Take `Cc1cc(C)c(C(=O)CSc2nnc3c(=O)n(-c4ccc(F)c(F)c4)ccn23)cc1C`: the Inhibition is given as 17%.

Regarding `Cc1ccc(-c2cc3c4nnc(SCC(=O)Nc5ccc(C#N)cc5)n4ccn3n2)cc1`, the Inhibition is on record as -4.94%.

On to `CCc1ccccc1NC(=O)Cn1nc2cc(C)nc(Nc3ccc(F)cc3)n2c1=O`, for which the Inhibition was 8.34%.

As for `COc1cccc(C(=O)CSc2nnc3c(=O)n(-c4ccc(F)cc4)ccn23)c1`, the Inhibition came to 4.06%.

Regarding `Cc1cc(C)cc(NC(=O)Cn2nc3ccc(SCc4ccc(Cl)cc4)nn3c2=O)c1`, the Inhibition is -7.67%.

In the case of `CCCCn1c(=O)c2sccc2n2c(=O)n(CC(=O)N3CCC(Cc4ccccc4)CC3)nc12`, the Inhibition was -14.82%.

On to `O=C(Cn1nc2c(SCc3ccc(Cl)cc3)nccn2c1=O)N1CCN(c2ccccc2)CC1`, for which the Inhibition is reported as -0.6%.

Take `COc1cccc(-n2ccn3c(SCC(=O)Nc4ccc5c(c4)OCCO5)nnc3c2=O)c1`: the Inhibition was 11.59%.

As for `Cc1cc(C)c(NC(=O)Cn2nc3c4c5c(sc4ncn3c2=O)CCCC5)c(C)c1`, the Inhibition came to 8.81%.

On to `COc1ccccc1N1CCN(C(=O)CSc2nnc3c(=O)n(-c4ccc(F)cc4)ccn23)CC1`, for which the Inhibition amounted to 6.93%.

Consider `COC(=O)c1ccc(NC(=O)Cn2nc3nc(N4CCCCCC4)ccn3c2=O)cc1`, for which the Inhibition is recorded as 7.17%.

`COc1ccc(N(Cc2cccc(F)c2)S(=O)(=O)c2ccc3nncn3c2)cc1`: the Inhibition is -9.11%.

Turning to `COC(=O)c1ccccc1NC(=O)Cn1nc2c(Oc3ccccc3)nccn2c1=O`, the Inhibition stood at 8.3%.

On to `COc1cccc(CNC(=O)Cn2nc3c4cc(-c5cc(C)ccc5C)nn4ccn3c2=O)c1OC`, for which the Inhibition is reported as 2.74%.

As for `CCOc1ccc(C(=O)Cn2nc3n(Cc4ccccc4OC)c(=O)c4sccc4n3c2=O)cc1`, the Inhibition is -7.18%.

Regarding `CCOc1ccc(-n2ccn3c(SCC(=O)c4cccc(Cl)c4)nnc3c2=O)cc1`, the Inhibition was found to be 18.89%.

Take `O=C(Cn1nc2c(SC3CCCCC3)nccn2c1=O)Nc1ccc(Cl)cc1F`: the Inhibition was 4.94%.

Turning to `COc1cccc(-n2ccn3c(SCC(=O)Nc4ccc(C(C)C)cc4)nnc3c2=O)c1`, the Inhibition is 0.38%.

On to `CCCCOc1ccc(-c2cc3c4nnc(SCC(=O)Nc5ccc(CC)cc5)n4ccn3n2)cc1`, for which the Inhibition was -9.56%.

As to `Cc1cccc(C)c1NC(=O)CSc1nnc2ccc(C(=O)Nc3cccc(F)c3)cn12`, the Inhibition is recorded as 12.1%.

With `COc1cccc(-n2ccn3c(SCc4ccc(F)cc4)nnc3c2=O)c1`, the Inhibition is reported as 5.89%.

Turning to `CCN(C(=O)CSc1nnc2c3cc(-c4ccc(OC)cc4)nn3ccn12)c1ccccc1`, the Inhibition was found to be 5.44%.

As to `COc1ccc(N(Cc2cccc(C)c2)S(=O)(=O)c2ccc3nncn3c2)cc1`, the Inhibition is -29.14%.

Regarding `Cc1ccccc1N1CCN(c2nccn3c(=O)n(CC(=O)NCc4cc(F)cc(F)c4)nc23)CC1`, the Inhibition is 9.65%.

On to `O=C(Cn1nc2c(SCc3ccc(Cl)cc3)nccn2c1=O)Nc1ccccc1F`, for which the Inhibition was 4.88%.

For the compound `Cc1ccc(Cn2c(=O)c3ccccc3n3c(=O)n(CC#N)nc23)cc1`, the Inhibition is reported as 3.14%.

Regarding `O=S(=O)(c1cccn2cnnc12)N(Cc1cccc(F)c1)c1cccc(Cl)c1`, the Inhibition is reported as 6.21%.

For the compound `CCc1ccc(N(Cc2cccc(Cl)c2)S(=O)(=O)c2cccn3c(C)nnc23)cc1`, the Inhibition came out at 10.13%.

Take `O=C(Cn1nc2c3cc(-c4ccc(F)cc4)nn3ccn2c1=O)N1CCCc2ccccc21`: the Inhibition is -1.84%.

Regarding `COC(=O)c1cccc(NC(=O)Cn2nc3ccc(-c4ccc(C)c(C)c4)nn3c2=O)c1`, the Inhibition stood at 2.69%.

The subject of the next experiment is Escherichia coli. To be noted: Concentration 32 ug.mL-1;; ASSAY_TEST Inhibition of Bacterial Growth; detection method Absorption (OD600); MEDIA CAMHB; plate type 384well; NBS; CORNING #3640; time 18 hr.
Take `Cn1c(=O)c2ccc(C(=O)NC3CCCCC3)cc2n2c(=O)n(CC#N)nc12`: the Inhibition worked out at 1.2%.

With `CC(C)CCn1c(=O)c2sccc2n2c(=O)n(Cc3c(F)cccc3Cl)nc12`, the Inhibition was determined as 0.76%.

In the case of `Cc1ccc(-c2cc3c4nnc(SCC(=O)Nc5ccccc5Br)n4ccn3n2)cc1`, the Inhibition was -3.11%.

Consider `COc1ccccc1NC(=O)Cn1c(=O)c2nnc(C(C)C)n2c2ccccc21`, for which the Inhibition is -0.08%.

Take `Cc1cccc(CN(c2ccccc2)S(=O)(=O)c2cccn3c(C)nnc23)c1`: the Inhibition is -11.12%.

With `CCOC(=O)c1ccccc1NC(=O)CSc1nnc2ccc(C(=O)Nc3cccc(F)c3)cn12`, the Inhibition is listed as -2.64%.

With `O=C(Cn1nc2c3cc(F)ccc3ncn2c1=O)Nc1ccc2c(c1)OCO2`, the Inhibition was -3%.

With `O=C(CCc1nnc2c(N3CCCCC3)nc3ccccc3n12)NCc1ccc(Cl)cc1`, the Inhibition is 0.78%.

Turning to `COc1ccc(CNC(=O)Cn2nc3c(SCc4ccc(Cl)cc4)nccn3c2=O)cc1`, the Inhibition is -12.31%.

For `Cc1cc(C)c(C(=O)CSc2nnc3c(=O)n(-c4ccc(F)c(F)c4)ccn23)cc1C`, the Inhibition is listed as -3.21%.

For the compound `Cc1ccc(-c2cc3c4nnc(SCC(=O)Nc5ccc(C#N)cc5)n4ccn3n2)cc1`, the Inhibition is given as -8.26%.

Regarding `CCc1ccccc1NC(=O)Cn1nc2cc(C)nc(Nc3ccc(F)cc3)n2c1=O`, the Inhibition was -2.85%.

In the case of `COc1cccc(C(=O)CSc2nnc3c(=O)n(-c4ccc(F)cc4)ccn23)c1`, the Inhibition came out at 2.2%.

As for `Cc1cc(C)cc(NC(=O)Cn2nc3ccc(SCc4ccc(Cl)cc4)nn3c2=O)c1`, the Inhibition is given as -11.38%.

Regarding `CCCCn1c(=O)c2sccc2n2c(=O)n(CC(=O)N3CCC(Cc4ccccc4)CC3)nc12`, the Inhibition is reported as -3.89%.

For the compound `O=C(Cn1nc2c(SCc3ccc(Cl)cc3)nccn2c1=O)N1CCN(c2ccccc2)CC1`, the Inhibition is listed as -2.68%.

In the case of `COc1cccc(-n2ccn3c(SCC(=O)Nc4ccc5c(c4)OCCO5)nnc3c2=O)c1`, the Inhibition was -2.35%.

Consider `Cc1cc(C)c(NC(=O)Cn2nc3c4c5c(sc4ncn3c2=O)CCCC5)c(C)c1`, for which the Inhibition is given as -5.83%.

For `COc1ccccc1N1CCN(C(=O)CSc2nnc3c(=O)n(-c4ccc(F)cc4)ccn23)CC1`, the Inhibition is reported as 2.55%.

As to `COC(=O)c1ccc(NC(=O)Cn2nc3nc(N4CCCCCC4)ccn3c2=O)cc1`, the Inhibition was -2.48%.

In the case of `COc1ccc(N(Cc2cccc(F)c2)S(=O)(=O)c2ccc3nncn3c2)cc1`, the Inhibition came to 1.35%.

Consider `COC(=O)c1ccccc1NC(=O)Cn1nc2c(Oc3ccccc3)nccn2c1=O`, for which the Inhibition is on record as -3.16%.

As to `COc1cccc(CNC(=O)Cn2nc3c4cc(-c5cc(C)ccc5C)nn4ccn3c2=O)c1OC`, the Inhibition is -0.3%.

With `CCOc1ccc(C(=O)Cn2nc3n(Cc4ccccc4OC)c(=O)c4sccc4n3c2=O)cc1`, the Inhibition is on record as -6.25%.

As for `CCOc1ccc(-n2ccn3c(SCC(=O)c4cccc(Cl)c4)nnc3c2=O)cc1`, the Inhibition stood at 0.66%.

For `O=C(Cn1nc2c(SC3CCCCC3)nccn2c1=O)Nc1ccc(Cl)cc1F`, the Inhibition is on record as -2.75%.

Consider `COc1cccc(-n2ccn3c(SCC(=O)Nc4ccc(C(C)C)cc4)nnc3c2=O)c1`, for which the Inhibition was -24.97%.

Regarding `CCCCOc1ccc(-c2cc3c4nnc(SCC(=O)Nc5ccc(CC)cc5)n4ccn3n2)cc1`, the Inhibition is -11.54%.

For `Cc1cccc(C)c1NC(=O)CSc1nnc2ccc(C(=O)Nc3cccc(F)c3)cn12`, the Inhibition is 2.91%.

On to `COc1cccc(-n2ccn3c(SCc4ccc(F)cc4)nnc3c2=O)c1`, for which the Inhibition is on record as -10.24%.

Turning to `CCN(C(=O)CSc1nnc2c3cc(-c4ccc(OC)cc4)nn3ccn12)c1ccccc1`, the Inhibition is reported as -0.03%.

`COc1ccc(N(Cc2cccc(C)c2)S(=O)(=O)c2ccc3nncn3c2)cc1`: the Inhibition is recorded as -12.64%.

For the compound `Cc1ccccc1N1CCN(c2nccn3c(=O)n(CC(=O)NCc4cc(F)cc(F)c4)nc23)CC1`, the Inhibition is on record as -0.75%.

Take `O=C(Cn1nc2c(SCc3ccc(Cl)cc3)nccn2c1=O)Nc1ccccc1F`: the Inhibition is on record as -0.33%.

As to `Cc1ccc(Cn2c(=O)c3ccccc3n3c(=O)n(CC#N)nc23)cc1`, the Inhibition was -7.28%.

`O=S(=O)(c1cccn2cnnc12)N(Cc1cccc(F)c1)c1cccc(Cl)c1`: the Inhibition is -7.43%.

In the case of `CCc1ccc(N(Cc2cccc(Cl)c2)S(=O)(=O)c2cccn3c(C)nnc23)cc1`, the Inhibition is reported as -1.93%.

Turning to `O=C(Cn1nc2c3cc(-c4ccc(F)cc4)nn3ccn2c1=O)N1CCCc2ccccc21`, the Inhibition is given as -5.07%.

`COC(=O)c1cccc(NC(=O)Cn2nc3ccc(-c4ccc(C)c(C)c4)nn3c2=O)c1`: the Inhibition is given as -10.93%.

These data come from ChEMBL document CHEMBL4513146, “CO-ADD screening of Karazin Kharkiv National University (Ukraine) compounds”.
